Screening data from PubChem.
Rows were chosen to be rich in hits. Some 7.8% of all compounds tested hit in one or more screens of this group.
HCMV antiviral = human cytomegalovirus inhibition | 410,000 tested, 4.5% active | HFF cells, HCMV-luciferase reporter, 72 h; stronger effect = lower value | activity change, negative = inhibition, % at 57.5 µM; in the data active means activity change below about -60%; inconclusive means no clear call, values can overlap the other calls; inactive means above about -39%
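Screen run at 2 compound doses on HFFs infected with reporter HCMV, MOI 1 PFU/cell. Luciferase activity from cell lysates at 72 h post infection gave inhibition relative to buffer-only and Salinomycin wells.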
HCV inhibitor = blocks hepatitis C virus; Huh7.5.1 HCVcc-Cre infection, luciferase reporter, 44 h; Potency, µM (doses to about 41.8 µM), hits mostly inhibitors; 340,000 tested, 3.4% active; AID 651820; active means well fitted inhibition curve with a large enough effect; inconclusive means small, poorly fitted or top-dose-only effect, or another doubt; inactive means no such curve, though single readings can be large or run the other way
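Infectious HCVcc-Cre (~0.5 moi) was added to cells just after compound, with cells seeded 4 h earlier at 1,000 per well. Luciferase activity after 44 h culture reported infection; substrate was incubated 15 min at room temperature before reading.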
Lassa entry inh = blocks Lassa virus binding to or entry into cells | Lassa virus pseudotype entry inhibition, cell reporter | Potency, µM (doses to about 37.9 µM), most hits filed as inhibitors | 300,000 tested, 1.2% active | AID 540256; calls by dose curve; tested in HEK293 cells; further: nearly all actives have a fitted effect of over 50% in size
Marburg entry inh = Marburg virus entry inhibition; Marburg virus pseudotyped entry inhibition, cell reporter; Potency, µM (top dose mostly 37.8 µM), most hits filed as inhibitors; 300,000 tested, 1.8% active; AID 540276; calls by dose curve; tested in HEK293 cells
Vaccinia mCherry = inhibitors of vaccinia virus infection (mCherry reporter signal); 310,000 tested, 0.63% active; AID 720579; Vaccinia virus mCherry reporter infection, fluorescence; Potency, µM (titrated, usually from 36.5 µM), actives largely listed as inhibitors; calls by dose curve; tested in A549 cells; further: nearly all actives have a fitted effect of over 35% in size
Vaccinia Venus = vaccinia inhibition (Venus reporter) | 330,000 tested, 0.46% active | Potency, µM (titrated, usually from 36.5 µM), actives largely listed as inhibitors | Vaccinia virus Venus reporter expression, fluorescence; calls by dose curve; tested in A549 cells; further: nearly all actives have a fitted effect of over 30% in size
A number is an active result; – = inactive; ? = inconclusive; · = not tested or not shown; [ ] = another dose, or the depositor's remark.

SMILES | HCMV antiviral | HCV inhibitor | Lassa entry inh | Marburg entry inh | Vaccinia mCherry | Vaccinia Venus
O=C(Nc1nc2ccc(F)cc2s1)c1nc(S(=O)(=O)Cc2ccccc2F)ncc1Cl | -109 | · | ? | ? | – | –
CC(Oc1ccc(Cl)cc1Cl)C(=O)Nc1ccc(N2CCN(C)CC2)cc1 (stereo not drawn) | – | ? | ? | 12µM | – | –
O=S(=O)(Nc1nccs1)c1cnc(Cl)c(Br)c1 | -101 | – | – | – | – | –
CC(=O)Nc1ccc(S(=O)(=O)N2CCN(C(=O)N3CCCCCC3)CC2)cc1 | -69 | – | ? | ? | · | –
C#C[C@H](N)CCC(=O)O | · | · | · | – | · | ·
CCOc1ccccc1NC(=O)c1nc(S(=O)(=O)Cc2cccc(C)c2)ncc1Cl | -113 | 2.8µM | – | – | – | –
CCN(CC)CCN(C(=O)c1ccc(C(=O)c2ccccc2)cc1)c1nc2cc3c(cc2s1)OCO3 | – | – | – | – | ? | –
Cc1ccc(CN2CCN(Cc3ccncc3)CC2CCO)o1 (stereo not drawn) | – | – | – | – | – | –
Cc1c(NC(=S)N/N=C\c2ccccc2O)c(=O)n(-c2ccccc2)n1C | – | ? | – | – | 13µM | ?
CCCCN(CCCNC(=O)c1cc(Nc2ccc(OC)c(OC)c2)nc2ccccc12)Cc1ccccc1 | – | · | ? | ? | – | –
Oc1ccc(Nc2nc(N3CCCC3)c3ccccc3n2)cc1 | -66 | ? | ? | 11µM | ? | 8.9µM
CCOc1ccc(S(=O)(=O)N(CC)CC)cc1NS(=O)(=O)c1ccc(F)c(F)c1F | – | – | – | – | 4µM | 4.5µM
CCc1ccc(C(=O)c2cn(CC(=O)NCCc3ccc(OC)c(OC)c3)c3nc(C)ccc3c2=O)cc1 | – | · | – | · | – | –
CCCCC(C(=O)NC1CCCC1)N(Cc1ccccc1)C(=O)c1snc(C(N)=O)c1N (stereo not drawn) | -60.8 | ? | ? | ? | – | –
Cc1cccc2[nH]c3c(N4CCN(C(=O)c5ccco5)CC4)ncnc3c12 | · | – | – | – | · | ·
Cc1cccc(S(=O)(=O)N2[C@@H]3c4cccc(=O)n4C[C@H]2[C@H](CO)[C@H]3C(=O)N(C)C)c1 | – | · | · | · | · | ·
COc1ccc(-n2c(C)cc(/C=C3/SC(=S)N(C)C3=O)c2C)cc1 | ? | – | – | ? | – | –
Cc1cc(OC(=O)c2cc(-c3ccc4c(c3)OCCO4)on2)ccc1Cl | – | · | – | – | – | –
Cc1ccc(NC(=O)c2ccco2)c(NC(=O)c2ccccc2)c1 | – | ? | – | – | – | –
COC(=O)c1ccc2nc(Nc3nc4ccc(F)cc4s3)sc2c1 | -85 | – | 6.3µM | 0.79µM | – | –
O=C1C(=O)c2ccccc2C(O)=C1c1cccc([N+](=O)[O-])c1 | -66 | – | 3.5µM | 5.6µM | – | –
O=C(Nc1ccccc1)c1cc(C2COCCN2C(=O)c2cccs2)on1 (stereo not drawn) | -85 | · | · | · | – | –
CC(=O)c1c(N2CCN(C(=O)c3ccco3)CC2)nc(=S)n(-c2ccccc2)c1C | – | – | – | – | – | –
O=C(NCc1ccncc1)c1cccc(S(=O)(=O)N2CCc3ccccc32)c1 | ? | 11µM | · | · | · | ·
CCCCCCCCSC1=CC(=O)C(OC)=C(OC)C1=O | -87.3 | · | · | · | – | –
SMILES | HCMV antiviral | HCV inhibitor | Lassa entry inh | Marburg entry inh | Vaccinia mCherry | Vaccinia Venus
COc1ccc(C2=CC(c3ccc(OC)c(OC)c3)NC(=S)N2)cc1 (stereo not drawn) | – | – | – | – | ? | –
CNCC(=O)c1c[nH]c2ccccc12 | · | · | · | · | – | –
COc1cccc(/C=N\n2c(C)nnc2C)c1OC | – | – | – | ? | – | –
Cc1ccc2nc(SCC3CCCCO3)[nH]c2c1 (stereo not drawn) | – | – | ? | 2.8µM | – | –
O=c1c2cc(F)ccc2sn1-c1ccccc1 | – | ? | · | · | – | –
COc1ccccc1N1CCN(C(=O)c2cccc3c(=O)c(C)c(-c4ccccc4)oc23)CC1 | -66 | ? | · | – | – | –
c1ccc(CNc2ccc(N3CCOCC3)cc2)cc1 | – | · | · | · | · | ·
